# Reference: PubChem BioAssay
# The source made the active and inactive calls. Unless noted, no rule for the calls is given here.
# What was measured:
# [1] = HepG2 liver cancer cell viability effects, profiling panel, resazurin fluorescence, 24 h, PK04 Diversity Set (AID 1172); settings: higher = more signal
# [2] = basal S. cerevisiae growth modulation, no modifier, primary screen, OD600, strain BY4716, 24 h, basal condition (AID 1173); settings: OD600, 24 h, higher = more signal, called active from +8 up or from −8 down
# [3] = MM1S myeloma cell viability, profiling panel, resazurin fluorescence, basal, 24 h, PK04 Diversity Set (AID 1174); settings: higher = more signal, called active from +8 up or from −8 down;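 also: MM1S multiple myeloma cell line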
# [4] = molecular target: Dihydroorotate dehydrogenase (quinone), mitochondrial (Plasmodium falciparum (isolate 3D7)) (UniProt Q08210); assay: PfDHODH enzyme inhibitors, primary screen, biochemical, C-terminal His tag, absorbance 600 nm (AID 1175); settings: DCIP absorbance 600 nm, higher = more signal, called active from +8 up or from −8 down;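 also: recombinant parasite enzyme with a five histidine tag at its C terminus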
# Sequence of Dihydroorotate dehydrogenase (quinone), mitochondrial (Plasmodium falciparum (isolate 3D7)) (Q08210 whole entry, looked up): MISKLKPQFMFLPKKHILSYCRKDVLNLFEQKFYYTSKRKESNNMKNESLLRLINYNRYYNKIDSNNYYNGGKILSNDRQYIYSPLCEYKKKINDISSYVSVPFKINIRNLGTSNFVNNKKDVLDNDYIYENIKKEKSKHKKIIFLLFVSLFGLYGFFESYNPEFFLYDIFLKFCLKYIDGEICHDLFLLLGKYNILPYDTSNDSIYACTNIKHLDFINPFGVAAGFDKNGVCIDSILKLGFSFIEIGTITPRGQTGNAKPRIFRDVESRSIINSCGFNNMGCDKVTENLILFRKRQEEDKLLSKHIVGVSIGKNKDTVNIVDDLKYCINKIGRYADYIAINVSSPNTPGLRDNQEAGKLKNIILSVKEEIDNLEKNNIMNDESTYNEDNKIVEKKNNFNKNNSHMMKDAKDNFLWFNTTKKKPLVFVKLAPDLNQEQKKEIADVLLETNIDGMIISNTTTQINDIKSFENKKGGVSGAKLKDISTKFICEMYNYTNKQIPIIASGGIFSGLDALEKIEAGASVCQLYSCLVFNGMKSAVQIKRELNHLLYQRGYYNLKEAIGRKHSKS
# [5] = P. aeruginosa biofilm formation inhibitors, primary screen, strain PAO1, LB-PBS medium, absorbance 600 nm (AID 1176); settings: P. aeruginosa PAO1 growth/biofilm, A600, 12 h; higher = more signal
# [6] = S. cerevisiae RM11-1a growth modifiers, primary screen, strain RM11-1a, OD600, basal, 24 h (AID 1177); settings: OD600, 24 h, higher = more signal, called active from +8 up or from −8 down;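 also: cultures grown under basal conditions with no added stressor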
# [7] = E. coli acrAB mutant growth effects, primary screen, E. coli filamentation inducers, strain DRC39, OD650, 24 h (AID 1178); settings: higher = more signal, called active from +8 up or from −8 down;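 also: growth measured as culture turbidity by optical density at 650 nm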
# [8] = E. coli acrAB mutant growth effects, primary screen, E. coli filamentation inducers, strain DRC39, OD650, 48 h (AID 1179);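 also: screen aims at cell division blockers that make cells filament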; settings: E. coli DRC39 delta-acrAB growth, higher = more signal, called active from +8 up or from −8 down
# [9] = RPMI8226 myeloma cell viability, profiling panel, resazurin fluorescence, basal, 24 h, PK04 Diversity Set (AID 1180); settings: higher = more signal;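 also: RPMI8826 multiple myeloma cell line at 5000 cells per well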
# [10] = molecular target: E3 ubiquitin-protein ligase XIAP (Homo sapiens) (UniProt P98170); assay: XIAP binders, primary screen, biophysical, small-molecule microarray, fluorescence 635 nm (AID 1181); settings: small-molecule microarray binding, higher = more signal;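 also: score merges 667 nm emission and signal to noise over triplicate slides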
# Sequence of E3 ubiquitin-protein ligase XIAP (Homo sapiens) (P98170 whole entry, looked up): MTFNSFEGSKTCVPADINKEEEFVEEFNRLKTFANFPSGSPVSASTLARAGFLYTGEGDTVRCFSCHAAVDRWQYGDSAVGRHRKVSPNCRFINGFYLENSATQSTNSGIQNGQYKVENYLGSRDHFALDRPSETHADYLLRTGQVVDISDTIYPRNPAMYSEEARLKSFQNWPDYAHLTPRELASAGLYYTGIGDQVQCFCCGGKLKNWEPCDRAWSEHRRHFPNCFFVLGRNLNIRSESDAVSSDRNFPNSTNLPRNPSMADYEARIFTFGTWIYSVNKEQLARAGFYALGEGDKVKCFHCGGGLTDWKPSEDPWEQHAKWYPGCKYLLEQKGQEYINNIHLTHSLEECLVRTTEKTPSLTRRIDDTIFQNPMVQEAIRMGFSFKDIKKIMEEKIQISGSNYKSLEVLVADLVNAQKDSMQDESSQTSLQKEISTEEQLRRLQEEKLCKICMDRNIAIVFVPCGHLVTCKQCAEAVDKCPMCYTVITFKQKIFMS
# [11] = tested on: XIP peptide (Xip251-270) binding; assay: small-molecule binders of XIP peptide, primary screen, biochemical, small-molecule microarray, fluorescence 635/667 nm, 0.1 µg/mL protein (AID 1182); settings: fluorescent protein binding, 635 nm, higher = more signal, called active from +8 up or from −8 down
# XIP peptide (Xip251-270) = assay: small-molecule binders of XIP peptide, primary screen, biochemical, small-molecule microarray, fluorescence 635/667 nm, 0.5 µg/mL protein (AID 1183); settings: small-molecule microarray binding, fluorescence 635 nm; higher = more signal
# [12] = Plasmodium falciparum growth inhibition, primary screen, strain 3D7, DAPI fluorescence, 100 nL (AID 1184);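 also: parasites grown inside human red blood cells in medium with human serum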; settings: P. falciparum 3D7 growth, 3 d, higher = more signal
# [13] = molecular target: Homeobox protein Hox-A13 (Mus musculus) (UniProt Q62424); assay: inhibitors of HoxA13-DNA binding, primary screen, biochemical, fluorescence polarization, labeled oligonucleotide (AID 1185); settings: 15 min, higher = more signal, called active from +8 up or from −8 down
# Sequence of Homeobox protein Hox-A13 (Mus musculus) (Q62424 whole entry, looked up): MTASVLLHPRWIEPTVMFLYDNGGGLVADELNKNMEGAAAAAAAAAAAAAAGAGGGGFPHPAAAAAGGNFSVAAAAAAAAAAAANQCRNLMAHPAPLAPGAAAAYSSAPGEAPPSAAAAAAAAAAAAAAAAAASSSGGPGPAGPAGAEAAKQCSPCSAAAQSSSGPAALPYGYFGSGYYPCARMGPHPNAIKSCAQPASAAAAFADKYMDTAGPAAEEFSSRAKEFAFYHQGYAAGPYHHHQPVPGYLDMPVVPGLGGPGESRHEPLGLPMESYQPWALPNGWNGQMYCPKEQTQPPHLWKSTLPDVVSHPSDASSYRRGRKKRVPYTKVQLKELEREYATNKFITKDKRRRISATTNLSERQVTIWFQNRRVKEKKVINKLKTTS
# [14] = inhibitors of hydroxyurea-induced Chk1 phosphorylation, primary screen, imaging, HeLa, phospho-Chk1 antibody, percent positive cells (AID 1186); settings: hydroxyurea-induced phospho-Chk1 immunofluorescence imaging, higher = more signal
# [15] = inhibitors of hydroxyurea-induced Chk1 phosphorylation, primary screen, imaging, HeLa, phospho-Chk1 nuclear intensity (AID 1187); settings: hydroxyurea-induced phospho-Chk1 immunofluorescence imaging, higher = more signal
smiles,measurement,setting,value
CCCC[C@@H](O)C1=C(COC)Cn2c(=O)n(-c3ccccc3)c(=O)n2[C@H]1CO,z-score,[1],-0.603
same,z-score,[2],-1.86 (inactive)
same,z-score,[3],-0.0278 (inactive)
same,composite z-score,[4],-1.45 (inactive)
same,z-score,[5],-0.131 (inactive)
same,z-score,[6],-2.03 (inactive)
same,z-score,[7],1.15 (inactive)
same,z-score,[8],1.06 (inactive)
same,z-score,[9],-0.0456
same,composite z-score,[10],-0.189
same,composite z-score,[11],-0.698 (inactive)
same,composite z-score,XIP peptide (Xip251-270),-0.0217
same,z-score,[12],0.519
same,z-score,[13],-0.879 (inactive)
same,z-score,[14],-0.464 (inactive)
same,z-score,[15],0.126 (inactive)
CN1C=C(C(=O)OCCS(C)(=O)=O)C(C(=O)OCCS(C)(=O)=O)=CC(CCCO)=CC1c1ccc(CN2CCCC2)cc1 (stereo not given),z-score,[1],-0.533
same,z-score,[2],-2.02 (inactive)
same,z-score,[3],0.0555 (inactive)
same,composite z-score,[4],-0.379 (inactive)
same,z-score,[5],0.719 (inactive)
same,z-score,[6],0.27 (inactive)
same,z-score,[7],0.364 (inactive)
same,z-score,[8],0.121 (inactive)
same,z-score,[9],0.274
same,composite z-score,[10],-0.0525
same,composite z-score,[11],0.629 (inactive)
same,composite z-score,XIP peptide (Xip251-270),0.694
same,z-score,[12],-2.24
same,z-score,[13],-4.07 (inactive)
same,z-score,[14],0.266 (inactive)
same,z-score,[15],-0.0538 (inactive)
COC(=O)c1ccc([C@H](NC(=O)c2ccccc2)[C@]2(C)C[C@H]2C2CCCCC2)cc1,z-score,[1],0.38
same,z-score,[2],1.28 (inactive)
same,z-score,[3],0.713 (inactive)
same,composite z-score,[4],-0.256 (inactive)
same,z-score,[5],0.371 (inactive)
same,z-score,[6],0.832 (inactive)
same,z-score,[7],-1 (inactive)
same,z-score,[8],-0.768 (inactive)
same,z-score,[9],0.293
same,composite z-score,[10],-0.127
same,composite z-score,[11],-0.317 (inactive)
same,composite z-score,XIP peptide (Xip251-270),-0.199
same,z-score,[12],-0.631
same,z-score,[13],3.23 (inactive)
same,z-score,[14],-0.198 (inactive)
same,z-score,[15],-0.123 (inactive)
C=C(/C(=C/C[C@@H](OC(C)=O)c1ccccc1OCCO)c1cc(C(=O)OC)ccc1OC)C(C)C,z-score,[1],0.862
same,z-score,[2],-1.18 (inactive)
same,z-score,[3],-0.296 (inactive)
same,composite z-score,[4],-1.22 (inactive)
same,z-score,[5],0.0478 (inactive)
same,z-score,[6],0.508 (inactive)
same,z-score,[7],1.62 (inactive)
same,z-score,[8],1.04 (inactive)
same,z-score,[9],0.676
same,composite z-score,[10],-0.323
same,composite z-score,[11],0.988 (inactive)
same,composite z-score,XIP peptide (Xip251-270),0.839
same,z-score,[12],-2.8
same,z-score,[13],-4.71 (inactive)
same,z-score,[14],0.689 (inactive)
same,z-score,[15],0.766 (inactive)
CCCC=C(CCC)[C@@H](NC(=O)c1ccco1)c1ccc(C(=O)OC)cc1,z-score,[1],3.5
same,z-score,[2],1.39 (inactive)
same,z-score,[3],1.12 (inactive)
same,composite z-score,[4],-0.0216 (inactive)
same,z-score,[5],-0.387 (inactive)
same,z-score,[6],1.67 (inactive)
same,z-score,[7],-0.422 (inactive)
same,z-score,[8],-0.245 (inactive)
same,z-score,[9],-2.8
same,composite z-score,[10],0.251
same,composite z-score,[11],0.192 (inactive)
same,composite z-score,XIP peptide (Xip251-270),0.585
same,z-score,[12],-0.465
same,z-score,[13],-1.4 (inactive)
same,z-score,[14],-0.125 (inactive)
same,z-score,[15],-0.17 (inactive)
CN(C)CCCC[C@@H]1NC(=O)[C@H]2C[C@@H](C(=O)NCc3ccc(F)cc3)[C@@H](c3ccc(O)cc3)N2C1=O,z-score,[1],0.222
same,z-score,[2],-0.549 (inactive)
same,z-score,[3],0.766 (inactive)
same,composite z-score,[4],-1.54 (inactive)
same,z-score,[5],-0.832 (inactive)
same,z-score,[6],-0.649 (inactive)
same,z-score,[7],0.11 (inactive)
same,z-score,[8],0.182 (inactive)
same,z-score,[9],0.382
same,composite z-score,[10],0.207
same,composite z-score,[11],2.07 (inactive)
same,composite z-score,XIP peptide (Xip251-270),0.934
same,z-score,[12],-0.057
same,z-score,[13],-1.36 (inactive)
same,z-score,[14],0.806 (inactive)
same,z-score,[15],1.32 (inactive)
NC(=O)[C@@]1(CCS(=O)(=O)c2ccccc2)COC(c2ccc(OCCCO)cc2)=N1,z-score,[1],-0.285
same,z-score,[2],0.511 (inactive)
same,z-score,[3],-1.34 (inactive)
same,composite z-score,[4],-0.809 (inactive)
same,z-score,[5],-0.304 (inactive)
same,z-score,[6],0.0637 (inactive)
same,z-score,[7],-0.223 (inactive)
same,z-score,[8],0.491 (inactive)
same,z-score,[9],-0.318
same,composite z-score,[10],0.291
same,composite z-score,[11],-0.377 (inactive)
same,composite z-score,XIP peptide (Xip251-270),-0.395
same,z-score,[12],0.605
same,z-score,[13],-4.75 (inactive)
same,z-score,[14],-0.511 (inactive)
same,z-score,[15],-1.12 (inactive)
CCOC(=O)C1=CC[C@@H](c2ccccc2Cl)N(S(=O)(=O)c2ccc(C)cc2)[C@H]1c1cccc(OC)c1,z-score,[1],-0.18
same,z-score,[2],1.46 (inactive)
same,z-score,[3],-0.703 (inactive)
same,composite z-score,[4],0.0463 (inactive)
same,z-score,[5],0.34 (inactive)
same,z-score,[6],0.822 (inactive)
same,z-score,[7],-0.484 (inactive)
same,z-score,[8],-0.679 (inactive)
same,z-score,[9],-1.53
same,composite z-score,[10],-0.114
same,composite z-score,[11],0.211 (inactive)
same,composite z-score,XIP peptide (Xip251-270),0.246
same,z-score,[12],-0.794
same,z-score,[13],-1.18 (inactive)
same,z-score,[14],0.0932 (inactive)
same,z-score,[15],-0.553 (inactive)
CCCCCCc1nc(-c2ccc(OC)nc2)cc2c1[Si](C(C)C)(C(C)C)OC2,z-score,[1],0.0579
same,z-score,[2],0.721 (inactive)
same,z-score,[3],0.426 (inactive)
same,composite z-score,[4],-3.12 (inactive)
same,z-score,[5],-0.0391 (inactive)
same,z-score,[6],-0.483 (inactive)
same,z-score,[7],0.37 (inactive)
same,z-score,[8],0.212 (inactive)
same,z-score,[9],0.343
same,composite z-score,[10],-0.0525
same,composite z-score,[11],-0.0275 (inactive)
same,composite z-score,XIP peptide (Xip251-270),-0.019
same,z-score,[12],-1.99
same,z-score,[13],-3.55 (inactive)
same,z-score,[14],-0.0362 (inactive)
same,z-score,[15],0.237 (inactive)
C=CCNC(=O)[C@H]1[C@@H]2C(=O)O[C@@H](c3ccccc3)[C@@H](c3ccccc3)N2[C@@H](c2ccccc2OCCO)[C@]12C(=O)N(C(=O)OCCOC)c1ccccc12,z-score,[1],-0.293
same,z-score,[2],1.52 (inactive)
same,z-score,[3],-1.04 (inactive)
same,composite z-score,[4],0.692 (inactive)
same,z-score,[5],2.98 (inactive)
same,z-score,[6],2 (inactive)
same,z-score,[7],0.225 (inactive)
same,z-score,[8],-0.369 (inactive)
same,z-score,[9],-2.9
same,composite z-score,[10],0.0797
same,composite z-score,[11],0.346 (inactive)
same,composite z-score,XIP peptide (Xip251-270),0.814
same,z-score,[12],-1.68
same,z-score,[13],-4.77 (inactive)
same,z-score,[14],0.0539 (inactive)
same,z-score,[15],0.109 (inactive)
